Results as given in ChEMBL document CHEMBL1961873, “Compounds: GSK PKIS; Assays: Nanosyn kinase panel” (2012).

Experiments:
[1] = target: Ribosomal protein S6 kinase alpha-6 (Homo sapiens) (UniProt Q9UK32); settings: at 1 µM;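 note: each value is a mean inhibition of RSK4 from a GSK PKIS panel screen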
[2] = target: T1, Serine/threonine-protein kinase Sgk1 (Homo sapiens) (UniProt O00141); settings: at 0.1 µM
T1 sequence (whole entry): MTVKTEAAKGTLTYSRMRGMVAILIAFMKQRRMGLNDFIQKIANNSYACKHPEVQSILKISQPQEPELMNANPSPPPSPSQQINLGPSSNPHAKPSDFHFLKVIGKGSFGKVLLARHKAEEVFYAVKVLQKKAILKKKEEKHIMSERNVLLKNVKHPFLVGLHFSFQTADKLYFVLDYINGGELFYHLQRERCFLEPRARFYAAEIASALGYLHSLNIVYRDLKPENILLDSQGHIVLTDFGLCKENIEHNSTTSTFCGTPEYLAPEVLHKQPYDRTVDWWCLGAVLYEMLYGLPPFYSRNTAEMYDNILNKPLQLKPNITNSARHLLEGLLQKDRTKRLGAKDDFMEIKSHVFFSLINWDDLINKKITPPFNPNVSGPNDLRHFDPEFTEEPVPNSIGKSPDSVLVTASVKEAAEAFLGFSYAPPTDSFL

[3] = target: T1, Serine/threonine-protein kinase Sgk1 (Homo sapiens); settings: at 1 µM
[4] = target: T2, Serine/threonine-protein kinase Sgk2 (Homo sapiens) (UniProt Q9HBY8); settings: at 0.1 µM
T2 sequence (whole entry): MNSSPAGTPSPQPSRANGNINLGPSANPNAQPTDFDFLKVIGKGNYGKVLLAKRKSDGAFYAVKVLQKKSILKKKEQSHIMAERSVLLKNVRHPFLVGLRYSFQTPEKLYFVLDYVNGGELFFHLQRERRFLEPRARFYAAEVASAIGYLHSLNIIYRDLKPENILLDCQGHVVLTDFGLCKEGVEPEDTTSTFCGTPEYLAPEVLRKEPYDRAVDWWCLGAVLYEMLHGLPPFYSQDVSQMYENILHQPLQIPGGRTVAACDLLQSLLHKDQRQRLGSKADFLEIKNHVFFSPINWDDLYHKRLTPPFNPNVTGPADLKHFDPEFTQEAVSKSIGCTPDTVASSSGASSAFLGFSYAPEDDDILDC

[5] = target: T2, Serine/threonine-protein kinase Sgk2 (Homo sapiens); settings: at 1 µM
[6] = target: T3, Serine/threonine-protein kinase Sgk3 (Homo sapiens) (UniProt Q96BR1); settings: at 0.1 µM
T3 sequence (whole entry): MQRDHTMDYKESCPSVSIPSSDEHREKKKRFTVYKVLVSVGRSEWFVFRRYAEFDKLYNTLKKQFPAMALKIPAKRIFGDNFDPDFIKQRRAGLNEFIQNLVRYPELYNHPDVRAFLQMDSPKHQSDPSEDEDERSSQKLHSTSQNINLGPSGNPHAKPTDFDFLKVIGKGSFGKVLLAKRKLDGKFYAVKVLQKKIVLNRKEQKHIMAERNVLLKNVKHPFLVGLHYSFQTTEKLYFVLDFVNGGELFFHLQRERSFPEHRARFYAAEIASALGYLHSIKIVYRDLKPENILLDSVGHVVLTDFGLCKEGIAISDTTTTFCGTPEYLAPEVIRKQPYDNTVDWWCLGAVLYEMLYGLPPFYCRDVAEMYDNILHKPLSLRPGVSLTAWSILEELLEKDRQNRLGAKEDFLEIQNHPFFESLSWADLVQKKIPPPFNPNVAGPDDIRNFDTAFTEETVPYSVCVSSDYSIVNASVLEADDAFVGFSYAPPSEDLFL

[7] = target: T3, Serine/threonine-protein kinase Sgk3 (Homo sapiens); settings: at 1 µM
[8] = target: 5'-AMP-activated protein kinase catalytic subunit alpha-1 (Homo sapiens) (UniProt Q13131); settings: at 0.1 µM
Sequence of 5'-AMP-activated protein kinase catalytic subunit alpha-1 (Homo sapiens) (Q13131 whole entry, looked up): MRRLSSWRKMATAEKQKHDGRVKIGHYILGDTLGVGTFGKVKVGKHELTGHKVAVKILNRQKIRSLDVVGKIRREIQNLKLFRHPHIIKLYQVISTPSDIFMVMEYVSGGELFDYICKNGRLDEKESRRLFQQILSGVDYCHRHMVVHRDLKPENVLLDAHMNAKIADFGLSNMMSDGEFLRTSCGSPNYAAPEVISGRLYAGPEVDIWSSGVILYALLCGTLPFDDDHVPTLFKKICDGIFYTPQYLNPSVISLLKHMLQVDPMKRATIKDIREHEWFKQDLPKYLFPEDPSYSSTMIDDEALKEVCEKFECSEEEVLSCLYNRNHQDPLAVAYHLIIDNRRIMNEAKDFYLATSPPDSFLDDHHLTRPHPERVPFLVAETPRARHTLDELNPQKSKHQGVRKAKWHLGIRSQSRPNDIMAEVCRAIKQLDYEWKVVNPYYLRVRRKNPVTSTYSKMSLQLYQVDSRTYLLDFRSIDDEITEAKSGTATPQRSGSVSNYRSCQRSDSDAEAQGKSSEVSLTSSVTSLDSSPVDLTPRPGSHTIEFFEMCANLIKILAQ

[9] = target: 5'-AMP-activated protein kinase catalytic subunit alpha-1 (Homo sapiens) (UniProt Q13131); settings: at 1 µM
[10] = target: 5'-AMP-activated protein kinase catalytic subunit alpha-2 (Homo sapiens) (UniProt P54646); settings: at 0.1 µM
Sequence of 5'-AMP-activated protein kinase catalytic subunit alpha-2 (Homo sapiens) (P54646 whole entry, looked up): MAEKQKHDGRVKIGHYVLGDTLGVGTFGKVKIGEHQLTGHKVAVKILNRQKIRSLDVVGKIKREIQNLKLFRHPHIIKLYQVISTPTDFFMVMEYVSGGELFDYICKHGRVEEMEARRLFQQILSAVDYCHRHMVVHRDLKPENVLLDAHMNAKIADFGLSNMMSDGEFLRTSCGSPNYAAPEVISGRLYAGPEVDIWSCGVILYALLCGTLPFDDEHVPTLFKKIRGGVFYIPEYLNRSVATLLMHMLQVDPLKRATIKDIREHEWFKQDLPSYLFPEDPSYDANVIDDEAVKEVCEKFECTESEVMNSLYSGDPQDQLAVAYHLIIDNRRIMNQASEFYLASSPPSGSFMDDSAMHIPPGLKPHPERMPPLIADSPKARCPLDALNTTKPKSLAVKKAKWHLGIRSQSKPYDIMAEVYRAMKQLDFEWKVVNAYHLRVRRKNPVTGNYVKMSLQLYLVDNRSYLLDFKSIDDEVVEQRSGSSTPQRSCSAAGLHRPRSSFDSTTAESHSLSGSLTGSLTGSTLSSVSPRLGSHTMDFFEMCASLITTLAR

[11] = target: 5'-AMP-activated protein kinase catalytic subunit alpha-2 (Homo sapiens) (UniProt P54646); settings: at 1 µM
[12] = target: T4, NUAK family SNF1-like kinase 1 (Homo sapiens) (UniProt O60285); settings: at 0.1 µM
T4 sequence (whole entry): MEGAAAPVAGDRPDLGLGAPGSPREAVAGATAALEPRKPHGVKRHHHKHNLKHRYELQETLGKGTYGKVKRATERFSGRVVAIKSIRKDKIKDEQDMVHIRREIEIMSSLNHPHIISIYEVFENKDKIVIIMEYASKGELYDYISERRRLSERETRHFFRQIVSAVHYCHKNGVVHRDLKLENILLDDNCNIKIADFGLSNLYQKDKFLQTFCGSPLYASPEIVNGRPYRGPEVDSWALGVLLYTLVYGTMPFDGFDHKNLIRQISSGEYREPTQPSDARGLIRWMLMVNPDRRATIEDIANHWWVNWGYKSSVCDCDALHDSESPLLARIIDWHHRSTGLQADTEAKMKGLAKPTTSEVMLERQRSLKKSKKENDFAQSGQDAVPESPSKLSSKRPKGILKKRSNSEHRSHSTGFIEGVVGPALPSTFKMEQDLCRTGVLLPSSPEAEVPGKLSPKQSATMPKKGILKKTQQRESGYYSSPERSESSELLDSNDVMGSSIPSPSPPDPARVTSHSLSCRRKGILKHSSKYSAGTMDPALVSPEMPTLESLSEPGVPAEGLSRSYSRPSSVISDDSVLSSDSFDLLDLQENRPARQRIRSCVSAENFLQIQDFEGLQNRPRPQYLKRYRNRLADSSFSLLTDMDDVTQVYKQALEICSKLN

[13] = target: T4, NUAK family SNF1-like kinase 1 (Homo sapiens); settings: at 1 µM
[14] = target: T5, Serine/threonine-protein kinase BRSK1 (Homo sapiens) (UniProt Q8TDC3); settings: at 0.1 µM
T5 sequence (whole entry): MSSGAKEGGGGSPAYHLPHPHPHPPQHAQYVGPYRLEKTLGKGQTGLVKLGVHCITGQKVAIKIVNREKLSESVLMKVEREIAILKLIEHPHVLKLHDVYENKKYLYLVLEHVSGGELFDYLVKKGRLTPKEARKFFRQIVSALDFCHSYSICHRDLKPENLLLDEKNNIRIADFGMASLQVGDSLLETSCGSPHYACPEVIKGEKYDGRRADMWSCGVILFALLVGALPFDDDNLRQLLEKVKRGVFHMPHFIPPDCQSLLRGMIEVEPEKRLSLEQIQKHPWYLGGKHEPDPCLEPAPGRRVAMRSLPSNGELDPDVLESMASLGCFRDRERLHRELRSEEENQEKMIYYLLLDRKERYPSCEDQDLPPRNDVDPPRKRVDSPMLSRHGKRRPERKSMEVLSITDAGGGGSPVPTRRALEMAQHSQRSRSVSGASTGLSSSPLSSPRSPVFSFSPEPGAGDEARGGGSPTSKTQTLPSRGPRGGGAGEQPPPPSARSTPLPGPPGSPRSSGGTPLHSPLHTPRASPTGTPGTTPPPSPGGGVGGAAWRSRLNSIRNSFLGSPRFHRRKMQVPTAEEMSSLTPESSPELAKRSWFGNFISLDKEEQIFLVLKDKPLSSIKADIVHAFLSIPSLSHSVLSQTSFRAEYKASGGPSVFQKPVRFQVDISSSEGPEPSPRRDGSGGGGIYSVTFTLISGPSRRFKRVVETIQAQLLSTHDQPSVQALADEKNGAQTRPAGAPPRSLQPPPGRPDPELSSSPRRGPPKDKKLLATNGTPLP

[15] = target: T5, Serine/threonine-protein kinase BRSK1 (Homo sapiens); settings: at 1 µM
[16] = target: T6, Serine/threonine-protein kinase BRSK2 (Homo sapiens) (UniProt Q8IWQ3); settings: at 0.1 µM
T6 sequence (whole entry): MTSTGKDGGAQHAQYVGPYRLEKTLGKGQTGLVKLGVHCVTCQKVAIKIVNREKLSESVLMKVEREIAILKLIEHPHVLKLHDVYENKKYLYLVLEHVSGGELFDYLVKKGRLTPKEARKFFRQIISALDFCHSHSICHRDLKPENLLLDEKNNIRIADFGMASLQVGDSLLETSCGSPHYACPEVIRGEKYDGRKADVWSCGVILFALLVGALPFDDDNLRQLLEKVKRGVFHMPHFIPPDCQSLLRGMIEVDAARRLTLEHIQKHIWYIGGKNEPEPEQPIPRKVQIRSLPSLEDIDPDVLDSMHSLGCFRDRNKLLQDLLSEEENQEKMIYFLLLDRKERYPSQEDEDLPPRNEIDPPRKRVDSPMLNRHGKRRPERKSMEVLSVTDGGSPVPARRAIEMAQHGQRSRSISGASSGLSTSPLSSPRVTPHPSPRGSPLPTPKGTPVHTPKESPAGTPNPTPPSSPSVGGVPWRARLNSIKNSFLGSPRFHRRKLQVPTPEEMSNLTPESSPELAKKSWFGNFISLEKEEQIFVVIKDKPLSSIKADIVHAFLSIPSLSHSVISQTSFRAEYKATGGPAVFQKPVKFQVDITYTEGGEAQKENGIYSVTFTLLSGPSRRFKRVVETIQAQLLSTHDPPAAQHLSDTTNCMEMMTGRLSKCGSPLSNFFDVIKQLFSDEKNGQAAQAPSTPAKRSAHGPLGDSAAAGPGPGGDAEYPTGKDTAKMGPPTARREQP

[17] = target: T6, Serine/threonine-protein kinase BRSK2 (Homo sapiens); settings: at 1 µM
[18] = target: Calcium/calmodulin-dependent protein kinase type 1D (Homo sapiens) (UniProt Q8IU85); settings: at 0.1 µM
Sequence of Calcium/calmodulin-dependent protein kinase type 1D (Homo sapiens) (Q8IU85 whole entry, looked up): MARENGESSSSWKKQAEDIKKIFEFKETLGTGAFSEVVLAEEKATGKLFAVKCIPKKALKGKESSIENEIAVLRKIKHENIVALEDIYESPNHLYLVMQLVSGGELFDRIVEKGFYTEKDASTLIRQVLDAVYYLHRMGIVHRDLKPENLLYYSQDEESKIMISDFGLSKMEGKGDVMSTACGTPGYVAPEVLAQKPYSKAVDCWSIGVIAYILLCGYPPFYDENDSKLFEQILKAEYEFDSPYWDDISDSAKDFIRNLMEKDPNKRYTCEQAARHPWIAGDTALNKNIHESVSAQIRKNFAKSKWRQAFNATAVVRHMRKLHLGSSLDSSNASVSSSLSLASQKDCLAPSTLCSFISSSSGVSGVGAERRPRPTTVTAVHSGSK

[19] = target: Calcium/calmodulin-dependent protein kinase type 1D (Homo sapiens) (UniProt Q8IU85); settings: at 1 µM
[20] = target: Calcium/calmodulin-dependent protein kinase type II subunit alpha (Homo sapiens) (UniProt Q9UQM7); settings: at 0.1 µM;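 note: reported values are averages (mean inhibition of CAMK2A)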
Sequence of Calcium/calmodulin-dependent protein kinase type II subunit alpha (Homo sapiens) (Q9UQM7 whole entry): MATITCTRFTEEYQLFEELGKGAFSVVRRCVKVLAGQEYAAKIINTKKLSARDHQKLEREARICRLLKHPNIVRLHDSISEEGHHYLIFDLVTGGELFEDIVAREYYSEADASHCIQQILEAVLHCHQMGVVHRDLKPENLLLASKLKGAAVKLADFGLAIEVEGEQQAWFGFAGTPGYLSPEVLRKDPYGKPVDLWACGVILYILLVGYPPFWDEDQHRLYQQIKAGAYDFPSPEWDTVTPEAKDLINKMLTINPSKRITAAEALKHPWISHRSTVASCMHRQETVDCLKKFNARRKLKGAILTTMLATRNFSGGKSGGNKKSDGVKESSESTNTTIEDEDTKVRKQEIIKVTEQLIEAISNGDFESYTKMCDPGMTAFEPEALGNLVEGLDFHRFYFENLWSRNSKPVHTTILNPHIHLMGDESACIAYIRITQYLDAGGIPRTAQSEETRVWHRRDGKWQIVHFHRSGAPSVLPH

Sequence of Ribosomal protein S6 kinase alpha-6 (Homo sapiens) (Q9UK32 whole entry): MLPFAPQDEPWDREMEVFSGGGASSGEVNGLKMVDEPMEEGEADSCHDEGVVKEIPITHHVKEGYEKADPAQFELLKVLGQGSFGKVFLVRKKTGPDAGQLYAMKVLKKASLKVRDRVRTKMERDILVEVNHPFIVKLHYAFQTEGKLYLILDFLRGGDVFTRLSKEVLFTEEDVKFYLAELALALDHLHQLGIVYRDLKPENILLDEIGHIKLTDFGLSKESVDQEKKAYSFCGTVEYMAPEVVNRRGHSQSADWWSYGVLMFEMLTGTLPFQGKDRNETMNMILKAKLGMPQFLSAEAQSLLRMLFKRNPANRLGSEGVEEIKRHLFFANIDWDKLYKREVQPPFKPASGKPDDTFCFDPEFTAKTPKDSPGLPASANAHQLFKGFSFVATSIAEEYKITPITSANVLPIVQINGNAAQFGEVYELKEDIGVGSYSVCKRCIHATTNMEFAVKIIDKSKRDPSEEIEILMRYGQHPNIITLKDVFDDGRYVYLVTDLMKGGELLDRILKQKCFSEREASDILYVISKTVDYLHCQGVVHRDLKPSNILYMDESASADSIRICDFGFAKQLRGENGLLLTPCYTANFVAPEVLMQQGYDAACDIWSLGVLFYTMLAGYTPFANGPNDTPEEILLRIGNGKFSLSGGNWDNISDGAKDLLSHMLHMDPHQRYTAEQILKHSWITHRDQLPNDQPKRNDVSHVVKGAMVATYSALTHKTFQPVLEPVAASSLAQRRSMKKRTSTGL

Compound | inhibition [1] [%] | inhibition [2] [%] | inhibition [3] [%] | inhibition [4] [%] | inhibition [5] [%] | inhibition [6] [%] | inhibition [7] [%] | inhibition [8] [%] | inhibition [9] [%] | inhibition [10] [%] | inhibition [11] [%] | inhibition [12] [%] | inhibition [13] [%] | inhibition [14] [%] | inhibition [15] [%] | inhibition [16] [%] | inhibition [17] [%] | inhibition [18] [%] | inhibition [19] [%] | inhibition [20] [%]
Cc1ccc(O)cc1Nc1ccnc2cc(-c3ccccn3)ccc12 | 1.1 | 3.35 | 0.75 | 4.28 | 0.49 | 4.38 | 1.94 | 4.22 | 4.05 | 1.74 | 6.05 | 4.17 | 7.44 | 3.63 | 5.99 | 3.25 | 3.89 | 1.22 | 1.32 | 6.72
O=C(O[C@H]1CN[C@H](C#Cc2cc3ncnc(Nc4ccc(Cc5ccccc5)cc4)c3s2)C1)N1CCOCC1 | 1.25 | 1.05 | 1.98 | 0.65 | 7.04 | 2.7 | 5.58 | 2.64 | 1.94 | -0.29 | 1.84 | -3.65 | -2.64 | 0.3 | 2.86 | 1.6 | 2.92 | -0.64 | -0.69 | 0.64
Fc1cccc(COc2ccc(Nc3ncnc4sc(-c5ccco5)cc34)cc2Cl)c1 | 1.67 | 2.84 | 3.04 | 1.55 | 0.68 | 4.19 | 4.61 | 2.46 | 4.38 | 4.1 | 5.24 | 1.97 | 6.27 | 0.38 | 7.21 | 4.09 | 7.5 | -0.77 | -1.08 | 1.16
CCNC(=O)O[C@H]1CN[C@H](C#Cc2cc3ncnc(Nc4ccc(OCc5cccc(F)c5)c(Cl)c4)c3s2)C1 | 2.88 | 2.25 | -0.58 | 8.05 | 5.53 | 4.38 | -0.29 | 2.46 | 2.35 | 0.44 | 4.45 | 1.68 | 6.34 | 0.67 | 2.32 | 2.25 | 1.26 | 1.21 | 2.24 | 3.45
Fc1ccc(-c2nn3ccccc3c2-c2ccncc2)cc1 | 2.09 | 0.19 | 3.23 | 3.79 | 3.17 | 3.25 | 5.79 | 1.13 | -0.08 | 1.39 | 2.49 | -0.02 | 1.09 | 0.59 | 1.1 | 1.69 | 0.78 | 0.87 | 1.9 | 3.85
c1cc(-c2cnn3nc(N4CCOCC4)ccc23)nc(NC2CC2)n1 | 10.5 | 2.27 | 3.4 | 9.24 | 9.02 | 4.38 | 2.23 | 4.11 | 6.88 | -0.07 | 7.62 | 5.42 | 25.6 | 2.4 | 6.62 | 3.67 | 7.84 | 1.69 | 2.68 | 4.7
Fc1ccc(-c2cc(-c3c[nH]nc3-c3ccccn3)ccn2)cc1 | 0.89 | 3.85 | 5.98 | 3.86 | 0.65 | 5.08 | 4.1 | 4.84 | 4.83 | 2.6 | 1.61 | -0.78 | -3.39 | -0.21 | 0.81 | 1.49 | 1.96 | -2.23 | -1.28 | 3.34
COc1ccc(-c2cc(-c3c[nH]nc3-c3ccccn3)ccn2)cc1 | 1.8 | 2.87 | 7.39 | 5.02 | 5.93 | 4.82 | 6.74 | 4.71 | 6.63 | 0.83 | 3.44 | -7.35 | 2.48 | -0.01 | 2.6 | 2.08 | 3.41 | 0.05 | -1.05 | 4.66
